According to PubChem BioAssay AID1159580 (chemical genetic matrix, 2015):
In all, about 5,500 compounds went through this assay and about 2,000 (36%) were called active. Inconclusive results (about 18%) are left out. Rule as the data show it: active = normalized growth mostly below about 0.91 (no sharp cut-off); inconclusive = no clear call, values can overlap the other calls; inactive = mostly above about 0.92. This is one part of the list.

Assay: chemical genetic growth profiling, strain panel (AID 1159580);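 also: tested at 20 µM; growth read once vehicle control cultures reached saturation at 30 °C; 1 = growth at the plate median or of vehicle wells; lower values mean less growth of the strain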
Details: S. cerevisiae deletion strains, growth OD

Measured: normalized growth

CC1CCN=C(N)S1 (centres undefined)
inactive: locus YAL013W, strain DEP1, hits give low values 0.997 | locus YAL040C, strain CLN3, hits give low values 0.98 | locus YER002W, strain NOP16, hits give low values 1 | locus YNL153C, strain GIM3, hits give low values 0.947 | locus YNL175C, strain NOP13, hits give low values 0.991 | locus YNL197C, strain WHI3, hits give low values 0.99 | locus YNL224C, strain SQS1, hits give low values 1.02 | locus YOR083W, strain WHI5 (second series), hits give low values 0.962 | locus YPL241C, strain CIN2, hits give low values 0.978
